# From PubChem BioAssay (NCATS)
# Inconclusive results are not listed. Entries that show only a call come without a potency. Calls of active or inactive are those of the source. Calls come from the whole dose curve; as a rule, active = well fitted inhibition curve with a large enough effect; inconclusive = small, poorly fitted or top-dose-only effect; inactive = no such curve, though single readings can be large or run the other way. Where a SMILES comes first, the peptide text is derived from it. Bridges are numbered along the chain shown (N, C = ends). [ ]: non-standard residue; d: D form. The star is where a group is joined. X1 = CCC(C)C(N)C1=NC(C(=O)*)CS1; dOrn = NCCC[C@@H](N)C(=O)O
# Assay: qHTS to identify inhibitors of the type 1 interferon - major histocompatibility complex class I in skeletal muscle: primary screen against the NCATS Mechanism Interrogation Plate v5.0 (MIPE) Libary (AID 1347411); note: nearly all actives have a fitted effect of over 65% in size
# Settings: iHSKM cells + IFN-b, HiBiT-tagged MHC-I luminescence, 24 h; series mostly up to 45.8 µM
# Text: Assay Submitter (PI): Travis B. Kinder Ph.D. & James Inglese Ph.D.
# Assay Development and Screening Technology Laboratory (ADST)
# National Center for Advancing Translational Sciences (NCATS), Rockville, MD
# National Institute of Health (NIH), Bethesda, Maryland
# Idiopathic inflammatory myopathies, collectively referred to as myositis, are a group of rare autoimmune diseases characterized by skeletal muscle inflammation, weakness, and usually accompanied by systemic pathologies of the skin, lungs, or vasculature. Current immunosuppressive therapies and glucocorticoids are often not curative and are accompanied by harsh side effects, especially in children with juvenile myositis. We initiated a drug repurposing and development program to identify more targeted, less toxic therapeutics to treat myositis. Although its cause is not known, muscle from a subset of patients have an abundance of the inflammatory type 1 interferon (IFN) and a down-stream product major histocompatibility complex class I (MHC class I), which are both thought to contribute to damage and weakness. We conducted quantitative high throughput screening on 6,576 compounds (4,679 unique) through a series of cell-based assays to identify those that inhibit the IFN-stimulated expression of MHC class I in muscle precursor cells (myoblasts). The compound identification and evaluation strategy utilized a primary screen with reporter-tagged MHC class I in genome-engineered myoblasts, ATP content counter screen for viability, HLA-ABC immunofluorescence secondary screen, and HLA-B RT-qPCR tertiary screen.
# The primary screen utilized CRISPR/Cas9 genome-engineering of immortalized human myoblasts, C25cl48, where a pro-luminescent reporter HiBit was fused to the C-terminus of endogenous MHC class I allele HLA-B*08:01 (HLA-B HiBit myoblasts). HiBit is an 11 amino acid fragment of NanoLuc luminescent reporter (Promega Corporation), and when complexed to the larger LgBit fragment, the reconstituted enzyme produces light in the presence of furimazine substrate (Schwinn et al., 2018). Briefly, HLA-B HiBit myoblasts were plated into 1536-well plates, treated with 4.0 ng/ml human IFN-beta and 2,480 compounds from the NCATS Mechanism Interrogation Plate v5.0 (MIPE5.0) in an 11-point, 1:3 titration with a high final concentration of 46 uM. After 24 hrs of treatment, cells were assayed by Nano-Glo HiBiT Lytic Detection System (Promega) and luminescence measured by a ViewLux 1430 Ultra HTS (Perkin Elmer).
# Schwinn MK, Machleidt T, Zimmerman K, Eggers CT, Dixon AS, Hurst R, Hall MP, Encell LP, Binkowski BF, Wood K V. 2018. CRISPR-Mediated Tagging of Endogenous Proteins with a Luminescent Peptide. ACS Chem Biol 13:467-474. doi:10.1021/acschembio.7b00549
# PROTOCOL TABLE (as described by Inglese et al., 2007)
# SEQUENCE No. (e.g., 1, 2, 3, etc.); […] (e.g., Cells, Incubation, Reagent, etc.); VALUE; DESCRIPTION
# 1a; Cells; 5 uL; Use a Multidrop Combi (Thermo Scientific) to seed 300 cells/well into 24 Greiner 1536 well white/solid bottom, high base, TC plates in 5 ul/well of iHSKM growth medium (GM) without dexamethasone into columns 1+2. Add metal lids with gas-exchange holes
# 1b; Cells; 5 uL; Use a Multidrop Combi (Thermo Scientific) to seed 300 cells/well into 24 Greiner 1536 well white/solid bottom, high base, TC plates in 5 ul/well of iHSKM GM without dexamethasone + 4 ng/ml IFN-b into columns 3 - 48. Add metal lids with gas-exchange holes
# 2; Incubate; 1 hr; Incubate at 37 C, 5% CO2, 95% RH
# 3; Compounds; 23 nl; Use Pin Tool (Wako) to transfer DMSO control, ruxolitinib IFN-b inhibitor control [High Concentration = 80 uM final, 16-pt, 1:2 in duplicate], and library compounds in DMSO
# 4; Incubate; 24 hrs; Incubate at 37 C, 5% CO2, 95% RH
# 5; Dispense; 2.5 ul; Use BioRAPTR FRD (Beckman Coulter) to add HiBit lytic reagent
# 6; Incubate; 10 min; Incubate in the dark at ambient temperature for lysis
# 7; Detector; 5 sec; Measure luminescence with ViewLux 1430 Ultra HTS (Perkin Elmer). […]
# Potency is the fitted concentration of half-maximal effect.
row,Compound,Potency
1,Nc1ccn([C@@H]2C(F)=C(CO)[C@@H](O)[C@H]2O)c(=O)n1,inactive
2,COc1ccc2cc(OCC3(C(=O)O)CN(C(=O)c4ccc(F)cc4)C3)ccc2c1,inactive
3,CNc1nc(Nc2cnn([C@H]3CCN(C4COC4)C[C@@H]3F)c2Cl)ncc1C(F)(F)F,inactive
4,CCS(=O)(=O)N1CCC([C@@H](C)n2c(C)c(C(=O)NCc3c(OC)cc(C)[nH]c3=O)c3ccccc32)CC1,inactive
5,CNC(=O)c1ccc(Nc2ncc(C(F)(F)F)c(NCc3nccnc3N(C)S(C)(=O)=O)n2)cc1,5.23 µM (active)
6,O=C(NCC(=O)N1CC[C@H](NC2CCC(O)(c3ccc(-c4ncccn4)cn3)CC2)C1)c1cccc(C(F)(F)F)c1 (stereo not given in full),inactive
7,O=C(O)c1cnn(-c2nc3cc(OC(F)(F)F)c(Cl)cc3[nH]2)c1,inactive
8,NS(=O)(=O)NCCNc1nonc1C(=Nc1ccc(F)c(Br)c1)NO,inactive
9,Cc1cc(Nc2ncc(Cl)c(Nc3ccccc3S(=O)(=O)C(C)C)n2)c(OC(C)C)cc1C1CCNCC1,20.8 µM (active)
10,CC(=O)c1cnc2ccc(-c3cc(Cl)c(O)c(Cl)c3)nc2c1NC1CCC(CN(C)C)CC1 (stereo not given),0.151 µM (active)
11,COc1ncc(-c2ccc3c(Nc4cc(Oc5cc(F)cc(F)c5)cc(C(=O)O)c4)c(S(=O)(=O)NC4CC4)cnc3c2)c(OC)n1,inactive
12,O=c1ccn([C@@H]2O[C@H](CO)[C@@H](O)[C@H]2O)c(=O)[nH]1,inactive
13,CC(C)(O)CNc1nc(Nc2ccnc(C(F)(F)F)c2)nc(-c2cccc(C(F)(F)F)n2)n1,inactive
14,OCc1ccccc1O[C@@H]1O[C@H](CO)[C@@H](O)[C@H](O)[C@H]1O,inactive
15,CN(NC(=O)CC(=O)NN(C)C(=S)c1ccccc1)C(=S)c1ccccc1,inactive
16,CON(C)C(=O)N1N=C(c2cc(F)ccc2F)S[C@@]1(CCCN)c1ccccc1,inactive
17,Cc1nnc(C(C)C)n1C1CC2CCC(C1)N2CC[C@H](NC(=O)C1CCC(F)(F)CC1)c1ccccc1 (stereo not given in full),inactive
18,O=C(O)C[C@H](O)C[C@H](O)/C=C/c1c(C2CC2)nc2ccccc2c1-c1ccc(F)cc1,inactive
19,CCC(C)C(N)C1=NC(C(=O)N[C@@H](CC(C)C)C(=O)N[C@H](CCC(=O)O)C(=O)N[C@H](C(=O)N[C@H]2CCCCNC(=O)[C@H](CC(N)=O)NC(=O)[C@@H](CC(=O)O)NC(=O)[C@H](Cc3cnc[nH]3)NC(=O)[C@@H](Cc3ccccc3)NC(=O)[C@H]([C@@H](C)CC)NC(=O)[C@@H](CCCN)NC2=O)[C@@H](C)CC)CS1 (stereo not given in full) (X1-L[dE]IK[dOrn]I[dF]H[dD]N; lactam 4-C),inactive
20,OC[C@H]1O[C@@H](Oc2cc(O)cc(/C=C/c3ccc(O)cc3)c2)[C@H](O)[C@@H](O)[C@@H]1O,inactive

row,Compound,Potency
1,CCOC(=O)[C@H]1O[C@@H]1C(=O)N[C@@H](CC(C)C)C(=O)NCCC(C)C,inactive
2,Cc1nn(C)c(COc2ccc(N3CCN(S(=O)(=O)N(C)C)CC3)cc2)c1-c1cccc2c(CCCOc3cccc4ccccc34)c(C(=O)O)n(CCN3CCOCC3)c12,inactive
3,CC1(C)O[C@@H]2C[C@H]3[C@@H]4CCC5=CC(=O)C=C[C@]5(C)[C@H]4[C@@H](O)C[C@]3(C)[C@]2(C(=O)CO)O1,inactive
4,NC1CCC(N[C@@H]2C[C@H]2c2ccccc2)CC1 (stereo not given in full),inactive
5,CCNC(=O)CCC/C=C\C[C@@H]1[C@@H](/C=C/C(O)CCc2ccccc2)[C@@H](O)C[C@@H]1O (stereo not given in full),inactive
6,C[C@H]1[C@H](C)CC[C@]2(C(=O)O)CC[C@]3(C)C(=CC[C@@H]4[C@@]5(C)C[C@@H](O)[C@H](O)[C@@](C)(CO)[C@@H]5CC[C@]43C)[C@H]12,inactive
7,Cc1nnc(C(C)C)n1C1CC2CCC(C1)N2CCC(NC(=O)C1CCC(F)(F)CC1)c1ccccc1 (stereo not given),inactive
8,CO[C@@H]1COCC[C@@H]1N[C@@H]1CC[C@@](C(=O)N2CCc3ncc(C(F)(F)F)cc3C2)(C(C)C)C1,inactive
9,CN(C)C/C=C/C(=O)Nc1ccc(C(=O)Nc2cccc(Nc3ncc(Cl)c(-c4c[nH]c5ccccc45)n3)c2)cc1,0.294 µM (active)
10,O=C(O)c1ccc(CCCc2ccc(OCCc3ccc(F)cc3)cc2)o1,inactive
11,O=C(C1CC1)N1CC[C@@H](Cc2n[nH]c(=O)n2-c2ccc(-c3ccc4occc4c3)cc2)C1,inactive
12,CN1CC[C@@H](NC(=O)Nc2ccc(C#N)cc2)C[C@@H]1c1nc2ccccc2[nH]1,inactive
13,CC1=C(/C=C/C(C)=C/C=C/C(C)=C/C=C/C=C(C)/C=C/C=C(C)/C=C/C2=C(C)CCCC2(C)C)C(C)(C)CCC1,inactive
14,N#Cc1ccnc(N2C(=O)CC[C@H]2C(=O)N(c2cncc(F)c2)[C@H](C(=O)NC2CC(F)(F)C2)c2ccccc2Cl)c1,inactive
15,CCCCC(=O)OCC(=O)[C@]1(O)Cc2c(O)c3c(c(O)c2[C@@H](O[C@H]2C[C@H](NC(=O)C(F)(F)F)[C@H](O)[C@H](C)O2)C1)C(=O)c1c(OC)cccc1C3=O,10.4 µM (active)
16,COc1cc2c(Nc3ccc(Cl)c(Cl)c3F)ncnc2cc1OCC1C[C@@H]2CN(C)C[C@@H]2C1 (stereo not given in full),20.8 µM (active)
17,O=C(c1ccc(NS(=O)(=O)c2cccc3cccnc23)cc1)N1CCN(CC2CC2)CC1,inactive
18,Cc1c(-c2ccnn2C)cc(C(=O)NCc2ccc(S(C)(=O)=O)cn2)c(=O)n1-c1cccc(C(F)(F)F)c1,inactive
19,C[C@H]1CN(C[C@H](Cc2ccccc2)C(=O)NCC(=O)O)CC[C@@]1(C)c1cccc(O)c1,inactive
20,C[C@H](CCC(=O)O)[C@H]1CC[C@H]2[C@@H]3[C@H](O)C[C@@H]4C[C@H](O)CC[C@]4(C)[C@H]3CC[C@]12C,inactive
